From PubChem BioAssay (Tox21)
Inconclusive results are not listed. A call without a number means that no potency is given here. Calls of active or inactive are those of the source. Calls follow the shape of the dose curve; as a rule, active = well fitted activation curve with a large enough effect in the signal ratio in the repeat runs (not every such curve was filed as active); inconclusive = weak or mixed curves, or effect the other way; inactive = no such curve, though single readings can be large or run the other way; the % refers to the signal ratio.

molecular target: Peroxisome proliferator-activated receptor gamma (Homo sapiens) (UniProt P37231); experiment: qHTS assay to identify small molecule agonists of the peroxisome proliferator-activated receptor gamma (PPARg) signaling pathway (AID 743094); settings: HEK293H PPARg-UAS-bla, beta-lactamase FRET ratio, 17 h; series mostly up to 57 µM
Sequence (P37231 whole entry, looked up): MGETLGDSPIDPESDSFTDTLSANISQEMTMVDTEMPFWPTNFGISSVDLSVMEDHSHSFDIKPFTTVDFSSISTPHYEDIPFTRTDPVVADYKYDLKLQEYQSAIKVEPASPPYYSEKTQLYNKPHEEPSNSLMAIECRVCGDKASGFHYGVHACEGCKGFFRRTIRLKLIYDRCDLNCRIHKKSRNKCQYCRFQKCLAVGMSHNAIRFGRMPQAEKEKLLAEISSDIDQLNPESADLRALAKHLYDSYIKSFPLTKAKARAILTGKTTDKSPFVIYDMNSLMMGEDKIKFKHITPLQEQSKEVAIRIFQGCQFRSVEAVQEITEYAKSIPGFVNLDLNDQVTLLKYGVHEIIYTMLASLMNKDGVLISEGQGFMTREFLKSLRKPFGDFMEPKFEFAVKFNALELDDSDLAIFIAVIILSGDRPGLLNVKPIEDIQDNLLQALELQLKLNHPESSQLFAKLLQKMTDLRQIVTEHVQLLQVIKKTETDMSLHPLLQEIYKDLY
Source text: U.S. Tox21 Program National Center for Advancing Translational Sciences [NCATS] NIH Chemical Genomics Center [NCGC] U.S. Environmental Protection Agency [EPA] National Institutes of Environmental Health Sciences [NIEHS] National Toxicology Program [NTP] U.S. Food and Drug Administration [FDA] Tox21 Assay Overview: The peroxisome proliferator-activated receptors (PPARs) are lipid-activated transcription factors of the nuclear receptor superfamily with three distinct subtypes namely PPAR alpha, PPAR delta (also called PPAR beta) and PPAR gamma (PPARg). All these subtypes heterodimerize with Retinoid X receptor (RXR) and these heterodimers regulate transcription of various genes. PPAR-gamma receptor (glitazone receptor) is involved in the regulation of glucose and lipid metabolism. To identify the compounds that activate PPAR-gamma signaling, GeneBLAzer PPAR gamma UAS-bla HEK293H cell line (Invitrogen, Carlsbad, CA, USA) containing a beta-lactamase reporter gene under control of the control of an upstream activator sequence (UAS) stably integrated into HEK293H cells was used to screen Tox21 compound library.
Tox21 Assay Protocol Summary: PPARg-bla cells were dispensed at 3000 cells/6uL/well in 1536-well black wall/clear bottom plates using a Multidrop Combi (Thermo Fisher Scientific, Waltham, MA) dispenser. After the assay plates were incubated at 37C and 5% CO2 for 5 h, 23 nL of compounds dissolved in DMSO, positive controls or DMSO only was transferred to the assay plate by a Pintool station (Kalypsys, San Diego, CA). The assay plates were incubated at 37C for 17 h. After 1 uL of LiveBLAzerTM B/G FRET substrate was added using a Bioraptr Flying Reagent Dispenser (FRD) workstation (Beckman Coulter, Indianapolis, IN, USA), the plates were incubated at room temperature for 1 h, and fluorescence intensity was measured by an Envision plate reader (PerkinElmer, Shelton, CT).

Compound	Potency
CCOP(=O)(OCC)SCCSCC	inactive
O=C(O)C(F)(F)C(F)(F)C(F)(F)C(F)(F)C(F)(F)C(F)(F)C(F)(F)C(F)(F)C(F)(F)F	inactive
Clc1cc(C(Cl)(Cl)Cl)cnc1Cl	inactive
CCCN(CCCl)c1c([N+](=O)[O-])cc(C(F)(F)F)cc1[N+](=O)[O-]	inactive
Oc1ccc(Cl)c(Cl)c1Cl	inactive
c1ccoc1	inactive
COc1c(C(C)(C)C)cc([N+](=O)[O-])c(C)c1[N+](=O)[O-]	inactive
C=CC(C)=O	inactive
CN1C(=O)NC(=O)C(C)(C2=CCCCC2)C1=O (stereo not given)	inactive
[CH3][Sn]([CH3])([Cl])[Cl]	inactive
CCOP(=O)(OCC)Oc1ccc([N+](=O)[O-])cc1	inactive
CCOC(=O)COc1cc(-c2nn(C)c(OC(F)F)c2Cl)c(F)cc1Cl	inactive
CCC(Br)(CC)C(=O)NC(N)=O	inactive
Cn1cc[n+](C)c1 (tested in a mixture with another compound)	inactive
CCOS(C)(=O)=O	inactive
O=C(C(Cl)(Cl)Cl)C(Cl)(Cl)Cl	inactive
C=CC(=O)OCC(C)C	inactive
O=C=Nc1ccc(Cl)cc1	inactive
Cc1ccccc1CCl	inactive
CNC(C)Cc1ccccc1OC (stereo not given)	inactive

Compound	Potency
ClC=C(Cl)Cl	inactive
C=C(C#N)CCC#N	inactive
O=C(NC(=O)c1c(F)cccc1F)Nc1ccc(OC(F)(F)C(F)OC(F)(F)F)c(Cl)c1 (stereo not given)	inactive
CC(c1ccc(O)cc1)(c1ccc(O)cc1)c1ccc(O)cc1	inactive
Nc1nc(=S)[nH][nH]1	inactive
O=C(NCc1cccnc1)Nc1ccc([N+](=O)[O-])cc1	inactive
ClCC(Br)CBr (stereo not given)	inactive
C[C@H]1CNCCc2ccc(Cl)cc21	inactive
N#C/C(N)=C(/N)C#N	inactive
O=S(=O)(O)C(F)(F)C(F)(F)C(F)(F)C(F)(F)F	inactive
Cc1ccccc1C(=O)Nc1cccc(OC(C)C)c1	inactive
NC(=O)C(Cl)(Cl)Cl	inactive
CC/C(=N\OC/C=C/Cl)C1=C(O)CC(C2CCOCC2)CC1=O (stereo not given)	inactive
O=C(O)C(F)(F)C(F)(F)C(F)(F)C(F)(F)C(F)(F)C(F)(F)C(F)(F)C(F)(F)C(F)(F)C(F)(F)F	inactive
Brc1ccc(Oc2ccccc2)cc1	inactive
CN(C)c1ccc(N(C)C)cc1	inactive
C=CC(=O)OC(C)(C)C	inactive
C=CC(=O)OCCCCO	inactive
COCC(C)N(C(=O)CCl)c1c(C)csc1C (stereo not given)	inactive
NCC(CC(=O)O)c1ccc(Cl)cc1 (stereo not given)	inactive
